According to PubChem BioAssay (EPA / NIEHS):
The source made the active and inactive calls. How the source made its calls: active means hit-call score of the fitted dose curve at least 0.9, where 1 is the maximum; inactive means score below 0.9.

Read-out: Tumor necrosis factor receptor superfamily member 6 (Homo sapiens) (UniProt P25445)
Assay: LTEA_HepaRG_FAS: Life Technologies and Expression Analysis (LTEA) Assay for Fas cell surface death receptor (FAS) using HepaRG (AID 2283447)
Settings: mRNA level, 48 h; actives raise or lower the signal
Protocol: LTEA_HepaRG is a cell based, multiplexed-readout assay that uses HepaRG, a human liver cell line, with measurements taken at 48 hours after chemical dosing on a 96-well plate.LTEA_HepaRG_FAS is one of 102 assay component(s) measured in the LTEA HepaRG cell culture assay. It is a marker of Cell proliferation, survival, death.Data from the assay component LTEA_HepaRG_FAS was analyzed into 1 endpoint. This assay endpoint, LTEA_HepaRG_FAS, was analyzed with bidirectional fitting relative to DMSO as the negative control and baseline of activity. Using a type of inducible reporter, measures of mRNA induction for gain or loss-of-signal activity can be used to understand regulation of transcription factor activity. To generalize the intended target to other relatable targets, this assay endpoint is annotated to the cytokine receptor intended target family, where the subfamily is TNF receptor.
A total of 1060 chemcials from the ToxCast library were tested in eight-point concentration-response experiments. Cell culture and cytotoxicity assays were conducted at Thermo Fisher Scientific's Custom Services facility (Madison, WI). A single lot of human HepaRG cells (Thermo Fisher Scientific, Frederick, MD) was used for the cell culture experiments. 96-well format collagen type I coated plates of human HepaRG cells were prepared using established methods. Briefly, cryopreserved HepaRG cells were thawed, plated at a density of approximately 100,000 cells/well in HepaRG Thaw, Plate, and General Purpose media (HPRG770, Thermo Fisher Scientific), and incubated for 48 hours. 0.5% DMSO was selected as vehicle control to balance the requisite need of DMSO in HepaRG cultures to maintain differentiation (for example, baseline metabolism, proportions of hepatocytes vs. cholangiocytes), while enabling further hepatic receptor pathway activation (for example, PXR and CAR) in response to chemical exposure. 48 hours after plating, the culture medium was replaced with HepaRG Serum-Free Incudtion Media. Cells were exposed to each test chemical in duplicate and maintained in CO2 incubators for another 48 hours. Chemical plates were thawed to room temperature and 200x concentrations of treatment groups were prepared. 8-point conentration-reponse curves were made with the highest exposure at 100 uM, followed by half-log dilutions, all in 0.5% DMSO. Each test plate contained variouse controls, induction positive controls (1mM phenobarbital), cytotoxicity positive controls ([…] aflatoxin B1), vehicle controls (0.5% DMSO), and total lysis controls (0.5% DMSO). Cell morphology images were taken using an Essen IncuCyte FLR automated microscope, with six 96-well plates imaged in about 24 minutes. Images were captured and exported and JPEG files. Spent culture media was transfered to black-well plates for the LDH assay, and remaining media was sorted at -80 C for later use. Cells were treated with RLT buffer and frozen until shipped for gene expression analysis. Total RNA was isolated from the cell suspension in 75 uL of Buffer RLT (Qiagen, Germantown, MD 20874) by Quintiles/Expression Analysis (Durham, NC) using a custom isolation procedure. Total RNA from each plate well was transferred to a preamplification plate. Fluidigm's 96.96 Dynamic ArrayTM (Fluidigm, Amsterdam, the Netherlands) technology was used for gene expression analyses by quantitative reverse transcription polymerase chain reaction (qRT-PCR, performed by Quintiles/Expression Analysis, Durham, NC)89. Standard TaqManTM Assays (Applied Biosystems/ThermoFisher Scientific, Foster City, CA) were used to assess the expression of 93 genes selected based on their selectivity and sensitivity to important hepatic receptors known to be modulated by environmental chemicals; importance in human hepatocyte functionality; and hepatotoxicity. […]

Row | Structure (SMILES) | AC50 | outcome
1 | N=C(N)c1ccc(OCCCCCOc2ccc(C(=N)N)cc2)cc1 | 4.23 µM (active) | –
2 | CC(=O)Nc1ccc(O)cc1 | – | inactive
3 | CCCCC=O | – | inactive
4 | CN(C)CCOC(c1ccccc1)c1ccccc1 | – | inactive
5 | OCC(CO)(CBr)CBr | – | inactive
6 | CCCCC(CC)C(=O)O (stereo unspecified) | – | inactive
7 | CCCCCCCCCCCCCCC | – | inactive
8 | Cc1[nH]nc2c1N=C(c1ccccc1Cl)c1cc([N+](=O)[O-])ccc1N2 | 4.11 µM (active) | –
9 | CCCCc1oc2ccccc2c1C(=O)c1cc(I)c(OCCN(CC)CC)c(I)c1 | 66.6 µM (active) | –
10 | CCCCCCCCCCCCOS(=O)(=O)O | – | inactive
11 | CS(=O)(=O)c1ccc([C@@H](CC2CCCC2)C(=O)Nc2cnccn2)cc1Cl | – | inactive
12 | O=C1NS(=O)(=O)c2ccccc21 | – | inactive
13 | O=C(c1ccccc1)c1ccccc1 | – | inactive
14 | CCC(C)c1ccccc1O (stereo unspecified) | – | inactive
15 | CN(Cc1cnc2nc(N)nc(N)c2n1)c1ccc(C(=O)N[C@@H](CCC(=O)O)C(=O)O)cc1 | – | inactive
16 | O=C(CCCN1CCC(O)(c2ccc(Cl)cc2)CC1)c1ccc(F)cc1 | 85.8 µM (active) | –
